In the library only some 7.9% were active in any assay of this set; here they are far more common.
Lassa entry inh = blocks Lassa virus binding to or entry into cells. Lassa virus pseudotype entry inhibition, cell reporter. Potency, µM (series often up to 37.9 µM), without a hit: top-dose activity change, negative = inhibition, usual class: inhibitors. actives 1.2% (n = 300,000). AID 540256; calls by dose curve; tested in HEK293 cells; also: potency is read from the fitted curve at half-maximal effect; nearly all actives have a fitted effect of over 50% in size
HCV inh = blocks hepatitis C virus; Huh7.5.1 HCVcc-Cre infection, luciferase reporter, 44 h; Potency, µM (doses to about 41.8 µM), for inactives: at the highest dose activity change, negative = inhibition, hits mostly inhibitors; actives 3.4% (n = 340,000); AID 651820; active = well fitted inhibition curve with a large enough effect; inconclusive = small, poorly fitted or top-dose-only effect, or another doubt; inactive = no such curve, though single readings can be large or run the other way; also: potency is read from the fitted curve at half-maximal effect
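Seed cells (1,000/well) for 4 h; treat with compound and infect with HCVcc-Cre, moi about 0.5. Incubate 44 h, then detect luciferase activity.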
FMDV antiviral = blocks foot and mouth disease virus. FMDV antiviral cell-based qHTS. Potency, µM (top dose mostly 57.9 µM), for inactives: at the highest dose activity change, negative = inhibition, hits mostly inhibitors. actives 1.2% (n = 410,000); calls by dose curve; tested in HEK293T cells; also: read-out not given here; potency is read from the fitted curve at half-maximal effect; nearly all actives have a fitted effect of over 45% in size
HCMV antiviral = human cytomegalovirus inhibition; actives 4.5% (n = 410,000); activity change, negative = inhibition, % at 57.5 µM; HFF cells, HCMV-luciferase reporter, 72 h; hits give low values; in the data active = activity change below about -60%; inconclusive = no clear call, values can overlap the other calls; inactive = above about -39%
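Luciferase read-out from HCMV-luciferase-infected HFFs (MOI 1 PFU/cell) 72 h post infection at 37C; compounds added after 16 h cell attachment; activity normalized between buffer-only basal and Salinomycin (10uM) inhibitor controls.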
Marburg entry inh = Marburg virus entry inhibition; Marburg virus pseudotyped entry inhibition, cell reporter; Potency, µM (highest dose often 37.8 µM), without a hit: top-dose activity change, negative = inhibition, actives largely listed as inhibitors; actives 1.8% (n = 300,000); calls by dose curve; tested in HEK293 cells; also: potency is read from the fitted curve at half-maximal effect
Active calls of the source: *; ? = inconclusive; . = not tested or not shown; ! = not confirmed by another sample; [ ] = remark or other dose. % is scaled to controls: 0 for no effect and ±100 for the full control effect.

SMILES	Lassa entry inh	HCV inh	FMDV antiviral	HCMV antiviral	Marburg entry inh
COc1ccc(F)cc1S(=O)(=O)Nc1ccc2c(c1)CCCN2C(=O)c1cccs1	-8.2%[46.1 µM]	.	-0.4%	-74.8*	.
CN(C)CC1CCC/C(=C\c2ccc(OC(=O)/C=C/c3ccc(Cl)c(Cl)c3)cc2)C1=O (configuration not stated)	12.1%	?	39.8µM*	-28.9	?
CN(C(=O)c1cccc(NC(=O)Cc2ccc(NC(=O)C3CCCN(C(=O)c4ccccc4)C3)cc2)c1)C1CCCCC1 (configuration not stated)	.	-1.1%[8.37 µM]	?	-6.3	.
Cc1cccc(N(CC(=O)Nc2cccc(Cl)c2C)S(C)(=O)=O)c1C	0.4%[46.1 µM]	.	25.3%	-5.5	-12.1%[46.1 µM]
COc1cccc(NC(=O)c2cnsn2)c1	?	9.1%	32.9%	.	24.0%
COc1ccc(OC)c(NC(=O)CCCc2nnc3n(C(C)C)c(=O)c4sccc4n23)c1	8.8%[46.1 µM]	.	-10.0%	34.6	.
Cc1nc2ccccn2c1-c1csc(Nc2ccc(C(=O)O)cc2)n1	?	18.2%	12.4%	?	?
CCC(=O)N(c1nnc(SCC(=O)Nc2sccc2C(N)=O)s1)C1CC1	.	.	-16.9%	-18.9	.
O=C(c1cc2nc(-c3ccccc3)cc(-c3ccccc3)n2n1)N1CCN(C(=O)c2ccco2)CC1	?	14.1µM*	-2.7%	-8.8	?
Cc1cc(C)c(NC(=O)CSc2nc(=O)[nH]c3c2CCCC3)c(C)c1	-12.0%[46.1 µM]	.	-25.8%	9.3	.
C=CCN=C1S/C(=C/c2ccc([N+](=O)[O-])cc2)C(=O)N1CC=C	-5.0%	-10.6%	4.2%	-15.6	-4.8%[46.1 µM]
COc1ccc(/C=C2/CCCC(CN(C)C)C2=O)cc1 (configuration not stated)	-13.0%	?	-13.3%	16.1	-16.5%
CC(C)c1ccc(S(=O)(=O)N2CCC(C(=O)N3CCN(c4cccc(Cl)c4)CC3)CC2)cc1	.	?	-16.2%	-69.2*	.
COc1ccc(NC(=O)CCCN2C(=O)/C(=C\c3ccco3)SC2=S)cc1	?	?	?	-101.4*	-4.8%
COc1ccc(/C=N/Nc2ncc(C(F)(F)F)cc2Cl)cc1OC	3.2%	?	-14.2%	-30.6	12.6µM*
CC(C)(C)N1C(=O)c2ccccc2NC(=O)C1C(=O)Nc1ccc2c(c1)OCCO2 (configuration not stated)	.	.	11.6%	-10.7	.
COc1cccc(C2C(C(=O)/C=C/c3ccco3)=C(O)C(=O)N2CCN2CCOCC2)c1 (configuration not stated)	18.9%[46.1 µM]	-3.1%	-4.5%	-0.4	10.7%[46.1 µM]
CCN(CC)c1ccc(/C=N/NC(=S)NCc2ccccc2)c(O)c1	?	-28.4%	-34.4%	-63.0*	?
CCc1ccc(C(=O)c2cn(CC(=O)Nc3ccc(F)c(F)c3)c3cc(OC)c(OC)cc3c2=O)cc1	-26.3%[46.1 µM]	.	?	-67.4*	-2.7%[46.1 µM]
CCOC(=O)COc1ccc2c(c1)c(C(C)=O)c(C)n2-c1ccccc1	?	27.8%	-2.2%	-6.6	8.4%
CCOc1ccc(NS(=O)(=O)c2ccc(C(=O)NCC(c3ccco3)N3CCCC3)cc2)cc1 (configuration not stated)	.	-12.2%	4.6%	2.0	.
Cc1ccc(CNC(=O)CN(c2ccc(Cl)cc2)S(C)(=O)=O)cc1	.	5.5%	43.4%	18.8	.
COc1ccccc1-n1c(-c2ccccc2)c[nH]c1=S	.	-8.9%	-11.6%	-13.8	.
CC1(C)OC(=O)N(c2ccccc2)C12C=Cc1cc(Br)ccc1O2 (configuration not stated)	-11.3%	?	?	?	18.3µM*
c1cc2c3c(cccc3c1)-c1cnccc1-2	19.2%[46.1 µM]	?	1.6%	-12.2	0.0%[46.1 µM]
SMILES	Lassa entry inh	HCV inh	FMDV antiviral	HCMV antiviral	Marburg entry inh
CCN(CC)c1ccc(C(=C2C=CC(=[N+](CC)CC)C=C2)c2ccc(N(CC)CC)cc2)cc1	.	1.78µM*	8.91µM*	-105.1*	.
CC(=O)c1ccccc1-c1ccc2c(c1)CC(CNC(=O)c1cc(C)on1)O2 (configuration not stated)	.	.	-25.9%	.	.
CC(NC(=S)Nc1ccccc1OC(F)F)C(C)(C)C (configuration not stated)	16.5%	4.0%	6.8%	-65.2*	32.8%
COC(=O)c1cc2sccc2n1Cc1nc(-c2cccc(Cl)c2)oc1C	.	1.2%	?	-64.7*!	1.0%[46.1 µM]
CCN(c1ccccc1)S(=O)(=O)c1cc(C(=O)Nc2ccccc2Cl)ccc1F	?	?	?	-63.1*	?
OCCN(C=NC1=NN(c2cccc(C(F)(F)F)c2)CC1)CCO	5.6%	-21.1%	21.5%	-10.2	8.8%
CCN(CC)c1ncnc2c1ncn2[C@H]1CN(Cc2cc(OC)c(OC)c(OC)c2)C[C@@H](CO)O1	.	.	-19.6%	7.3	.
COc1ccc(-c2cc(CCCC(=O)NCCc3cc(OC)ccc3OC)no2)cc1	-6.6%	10µM*	?	-20.4	?
COc1cccc(N2CCN(C(=O)C3CCN(S(=O)(=O)c4c(C)noc4C)CC3)CC2)c1	-14.2%[46.1 µM]	.	-18.4%	4.3	-5.0%[46.1 µM]
COc1ccc2nc(-c3cccc(N)c3)[nH]c2c1	11.2µM*	-15.7%	0.0%	39.9	10µM*
COn1c(-c2ccccc2)nc2c1CCc1c-2no[n+]1[O-]	13.9%	3.0%	-0.3%	-80.1*	26.9%
COc1ccc(C2c3cc(OC)c(OC)cc3CC(=O)N2c2cccc(C#N)c2)cc1 (configuration not stated)	12.1%[46.1 µM]	.	-6.7%	3.1	-1.1%[46.1 µM]
O=C(COc1ccccc1F)Nc1ccc(OCc2cc(=O)n3ccccc3n2)cc1	?	.	15.9%	-61.1*	.
CCCc1cc2c(=O)c(-c3ccc4c(c3)OCCO4)coc2cc1OC(=O)c1ccco1	-26.0%	-0.6%	55.0%	34.5	?
COc1cccc(C(=O)Nc2cc(-c3cn4cccnc4n3)ccc2C)c1OC	11.5%[46.1 µM]	.	-12.0%	9.5	.
Cc1cc(NC2=CC(=O)C(=O)c3ccccc32)no1	?	?	?	-101.6*	?
CC(C)(C)C(=O)Nc1ccc(C(=O)N/N=C/c2ccccc2OC(=O)c2ccccc2)cc1	?	?	0.0%	-34.9	?
COc1cc(N2Cc3ccccc3C2)ccc1C=O	?	-2.8%	?	68.5	7.94µM*
Cc1nc(Sc2ccccc2)c(C#N)c(C)c1[N+](=O)[O-]	-19.6%	?	?	-103.1*	-8.9%[46.1 µM]
Cc1ccc(Cn2ccsc2=NC(=O)COC(=O)c2ccc(NC(=O)CC#N)cc2)cc1	?	?	25.1µM*	-7.0	?
C=CC[C@@H]1C=C[C@@H](ON=C2[C@H]3CCn4c(=O)n(-c5ccccc5)c(=O)n4[C@@H]3[C@H](O)[C@@H]3O[C@H]23)[C@@H](CO)O1	.	.	.	.	-21.9%[14.2 µM]
COC(=O)C1=C(C)N(c2cc(C)cc(C)c2)/C(=C/c2ccc(O)cc2)C1=O	.	?	?	-96.1*	.
Cc1ccc(NC(=O)c2ccc3ncsc3c2)cc1S(=O)(=O)N(C)C	.	.	.	133.5	.
Cc1cc2c(c(=O)o1)[C@H](CC(C)C)C(C#N)=C(N)O2	.	.	.	.	4.5%
Cc1ccc(C)c(S(=O)(=O)c2nnn3c2nc(NCc2ccc4c(c2)OCO4)c2sccc23)c1	?	.	-8.4%	-78.6*	.
CCc1nn2c(=O)c(S(=O)(=O)Nc3ccc(OC)c(Cl)c3)c(C)nc2s1	17.5%[46.1 µM]	.	-9.1%	-14.2	?
Cc1cc(C)cc(N2C(=O)N(Cc3cccc(F)c3)c3ccccc3S2(=O)=O)c1	-17.1%[46.1 µM]	.	-16.7%	-5.3	.

Source: PubChem BioAssay
